# Test results as given in ChEMBL document CHEMBL3988442, “University of Dundee, Small-Polar-MMV Screening Library” (2021).
# For some of these results: Results with a measured potency or affinity are listed apart.
# Legend:
# Parameters in all cases: scale not given: direction of the effect not stated beside the values
# [1] = target: Protein translocase subunit SecA (Escherichia coli (strain K12)) (UniProt P10408); test: Assay to Identify E. coli SecA ATPase Inhibitors; format: functional; conditions: 30 µM
# Sequence of Protein translocase subunit SecA (Escherichia coli (strain K12)) (P10408 whole entry): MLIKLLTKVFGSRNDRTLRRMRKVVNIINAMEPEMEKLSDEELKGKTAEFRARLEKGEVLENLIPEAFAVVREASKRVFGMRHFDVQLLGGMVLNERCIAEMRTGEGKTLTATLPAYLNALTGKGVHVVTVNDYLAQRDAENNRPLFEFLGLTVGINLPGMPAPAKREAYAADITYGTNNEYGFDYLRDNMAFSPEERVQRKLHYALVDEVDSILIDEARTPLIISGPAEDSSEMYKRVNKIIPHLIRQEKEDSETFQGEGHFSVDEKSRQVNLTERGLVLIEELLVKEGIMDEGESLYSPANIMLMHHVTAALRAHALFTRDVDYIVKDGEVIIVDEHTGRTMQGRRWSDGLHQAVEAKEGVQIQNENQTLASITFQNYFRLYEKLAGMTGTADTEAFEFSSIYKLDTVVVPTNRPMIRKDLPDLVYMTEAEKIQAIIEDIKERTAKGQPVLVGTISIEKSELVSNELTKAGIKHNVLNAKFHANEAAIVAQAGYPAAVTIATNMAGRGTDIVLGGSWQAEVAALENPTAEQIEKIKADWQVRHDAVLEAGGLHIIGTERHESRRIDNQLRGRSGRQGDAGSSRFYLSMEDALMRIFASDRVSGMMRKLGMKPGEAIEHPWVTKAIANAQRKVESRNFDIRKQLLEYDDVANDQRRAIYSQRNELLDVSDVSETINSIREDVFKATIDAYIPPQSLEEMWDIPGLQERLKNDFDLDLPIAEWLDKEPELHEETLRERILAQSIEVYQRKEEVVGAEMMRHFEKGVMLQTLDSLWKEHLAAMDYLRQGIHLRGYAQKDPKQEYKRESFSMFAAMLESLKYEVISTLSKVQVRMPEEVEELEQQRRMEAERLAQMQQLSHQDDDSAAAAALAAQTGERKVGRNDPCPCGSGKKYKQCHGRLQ
# [2] = target: T1, Ubiquitin-activating enzyme e1, putative (Leishmania donovani (strain BPK282A1)) (UniProt E9BSI1); test: Leishmania donovani Ubiquitin Activating Enzyme (LdE1); format: functional; conditions: 30 µM
# T1 sequence (whole entry): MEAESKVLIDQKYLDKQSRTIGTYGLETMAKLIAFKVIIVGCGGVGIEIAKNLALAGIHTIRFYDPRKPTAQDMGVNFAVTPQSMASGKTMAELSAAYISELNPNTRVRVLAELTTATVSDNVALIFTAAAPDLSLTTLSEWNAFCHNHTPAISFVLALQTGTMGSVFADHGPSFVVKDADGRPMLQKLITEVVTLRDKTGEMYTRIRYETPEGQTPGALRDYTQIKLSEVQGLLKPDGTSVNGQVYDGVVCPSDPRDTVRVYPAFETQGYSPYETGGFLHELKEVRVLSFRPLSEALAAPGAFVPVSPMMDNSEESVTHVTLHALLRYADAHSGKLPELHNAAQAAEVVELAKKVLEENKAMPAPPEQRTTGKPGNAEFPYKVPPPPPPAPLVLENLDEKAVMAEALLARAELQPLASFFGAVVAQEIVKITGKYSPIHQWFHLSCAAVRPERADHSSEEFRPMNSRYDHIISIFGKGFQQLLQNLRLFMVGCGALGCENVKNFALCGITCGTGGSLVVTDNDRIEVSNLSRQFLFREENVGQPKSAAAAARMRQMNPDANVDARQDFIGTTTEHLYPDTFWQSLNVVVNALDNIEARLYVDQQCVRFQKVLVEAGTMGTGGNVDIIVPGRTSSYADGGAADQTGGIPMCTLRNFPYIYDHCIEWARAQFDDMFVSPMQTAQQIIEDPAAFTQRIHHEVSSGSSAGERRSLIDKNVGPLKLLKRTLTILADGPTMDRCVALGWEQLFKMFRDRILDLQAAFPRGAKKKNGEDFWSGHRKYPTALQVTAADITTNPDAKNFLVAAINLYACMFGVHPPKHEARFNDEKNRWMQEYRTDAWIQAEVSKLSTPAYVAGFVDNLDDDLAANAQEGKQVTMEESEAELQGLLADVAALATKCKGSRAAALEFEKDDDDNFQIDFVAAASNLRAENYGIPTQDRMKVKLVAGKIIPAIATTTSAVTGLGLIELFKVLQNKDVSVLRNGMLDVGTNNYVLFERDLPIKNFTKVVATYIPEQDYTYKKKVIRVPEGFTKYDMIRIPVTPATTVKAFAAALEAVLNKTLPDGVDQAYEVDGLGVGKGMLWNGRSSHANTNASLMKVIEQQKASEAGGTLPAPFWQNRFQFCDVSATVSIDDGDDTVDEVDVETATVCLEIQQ
# [3] = target: AMP-activated protein kinase, AMPK (Homo sapiens) (UniProt P54646+O43741+P54619+Q9UGJ0+Q9Y478+Q13131+Q9UGI9); test: AMP-dependent Kinase enzyme assay. An in vitro enzyme assay that detects ADP turnover that is directly proportional to AMPK activity. This uses naive AMPK that is activated during the assay with MK-8722; format: functional; conditions: 30 µM
# [4] = target: Sialic acid-binding Ig-like lectin 9 (Homo sapiens) (UniProt Q9Y336); test: Hs-Siglec9 ALPHAscreen SOP 20170721; conditions: 10 µM
# Sequence of Sialic acid-binding Ig-like lectin 9 (Homo sapiens) (Q9Y336 whole entry): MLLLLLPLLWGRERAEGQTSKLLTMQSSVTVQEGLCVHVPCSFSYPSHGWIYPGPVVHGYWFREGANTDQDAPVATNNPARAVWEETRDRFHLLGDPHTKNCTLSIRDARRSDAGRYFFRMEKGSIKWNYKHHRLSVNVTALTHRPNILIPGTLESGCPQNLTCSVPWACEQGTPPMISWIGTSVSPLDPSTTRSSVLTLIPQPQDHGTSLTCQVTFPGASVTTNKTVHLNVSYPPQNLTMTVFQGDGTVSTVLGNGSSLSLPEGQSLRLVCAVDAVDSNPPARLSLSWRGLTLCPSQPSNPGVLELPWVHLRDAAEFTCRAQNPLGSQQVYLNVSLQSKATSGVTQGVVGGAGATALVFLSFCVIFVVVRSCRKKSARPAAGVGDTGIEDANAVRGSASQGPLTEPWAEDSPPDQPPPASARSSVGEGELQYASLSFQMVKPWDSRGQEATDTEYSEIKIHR
# Trypanosoma cruzi = test: Trypanosoma cruzi phosphomannomutase and mannose-1-phosphate guanylyltransferase assay; format: functional; conditions: 10 µM
# [5] = target: T2, Arginase-2, mitochondrial (Homo sapiens) (UniProt P78540); test: in vitro enzyme assay to detect the production of urea directly proportional to the activity of Arginase II; format: functional; conditions: 33.3 µM; note: in the data most compounds retested in dose-response had high values
# T2 sequence (whole entry): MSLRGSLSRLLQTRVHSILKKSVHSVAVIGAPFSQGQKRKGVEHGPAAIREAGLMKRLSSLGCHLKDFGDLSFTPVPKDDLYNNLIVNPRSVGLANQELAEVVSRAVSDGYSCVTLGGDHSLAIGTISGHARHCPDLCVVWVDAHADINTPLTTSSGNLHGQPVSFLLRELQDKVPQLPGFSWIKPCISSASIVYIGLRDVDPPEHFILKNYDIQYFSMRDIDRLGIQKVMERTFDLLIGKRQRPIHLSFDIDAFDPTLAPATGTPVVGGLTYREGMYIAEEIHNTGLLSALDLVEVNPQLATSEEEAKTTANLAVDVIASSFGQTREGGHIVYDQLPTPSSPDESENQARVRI
# [6] = target: T3, Proteasome subunit beta (Trypanosoma cruzi) (UniProt O96673); test: Trypanosoma cruzi proteasome chymotrypsin-like activity (TcProtChymo) assay.; note: in the data most compounds retested in dose-response had high values; format: functional; conditions: 9.37 µM
# T3 sequence (whole entry): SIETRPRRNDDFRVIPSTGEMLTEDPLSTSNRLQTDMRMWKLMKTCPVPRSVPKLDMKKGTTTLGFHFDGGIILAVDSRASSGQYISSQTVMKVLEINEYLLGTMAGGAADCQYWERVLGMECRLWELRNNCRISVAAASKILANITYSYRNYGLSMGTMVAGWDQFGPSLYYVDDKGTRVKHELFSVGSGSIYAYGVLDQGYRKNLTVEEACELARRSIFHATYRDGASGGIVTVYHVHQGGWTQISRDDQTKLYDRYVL
# Homo sapiens = species: Homo sapiens; test: To identify inhibition of the IFN signalling (Jak-Stat) pathway via expression of an eGFP reporter gene under the control of an IFN-stimulated response element (ISRE) containing MxA promoter.; format: functional; conditions: 30 µM
# [7] = target: T4, Tyrosyl-tRNA synthetase, putative (Trypanosoma cruzi (strain CL Brener)) (UniProt Q4DSP6); test: Trypanosoma cruzi tyrosyl tRNA synthetase (TcYRS) _High Tyrosine SOP; format: functional; conditions: 30 µM; note: in the data most compounds retested in dose-response had high values
# T4 sequence (whole entry): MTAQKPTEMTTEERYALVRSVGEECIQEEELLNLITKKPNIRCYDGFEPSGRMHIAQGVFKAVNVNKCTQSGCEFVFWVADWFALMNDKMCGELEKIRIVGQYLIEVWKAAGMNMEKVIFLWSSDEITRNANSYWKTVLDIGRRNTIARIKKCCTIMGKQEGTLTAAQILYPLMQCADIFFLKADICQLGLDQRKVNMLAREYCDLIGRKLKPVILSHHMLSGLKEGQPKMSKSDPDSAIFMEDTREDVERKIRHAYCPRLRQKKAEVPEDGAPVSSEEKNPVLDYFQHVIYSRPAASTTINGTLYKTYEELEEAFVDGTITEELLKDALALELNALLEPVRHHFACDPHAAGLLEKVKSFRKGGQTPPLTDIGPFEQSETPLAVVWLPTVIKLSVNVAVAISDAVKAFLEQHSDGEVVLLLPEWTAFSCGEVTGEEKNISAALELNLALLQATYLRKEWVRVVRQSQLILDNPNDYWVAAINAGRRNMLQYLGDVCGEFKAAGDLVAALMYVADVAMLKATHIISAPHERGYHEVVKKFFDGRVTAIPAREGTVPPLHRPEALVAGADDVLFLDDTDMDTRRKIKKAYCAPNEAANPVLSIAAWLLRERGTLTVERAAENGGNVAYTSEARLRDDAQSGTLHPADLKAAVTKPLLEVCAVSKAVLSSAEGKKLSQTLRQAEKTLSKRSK
# [8] = target: T4, Tyrosyl-tRNA synthetase, putative (Trypanosoma cruzi (strain CL Brener)); test: Trypanosoma cruzi tyrosyl tRNA synthetase (TcYRS) SOP; format: functional; conditions: 30 µM
# [9] = target: Chromo domain-containing protein 1 (Saccharomyces cerevisiae (strain ATCC 204508 / S288c) (Baker's yeast)) (UniProt P32657); test: ScCHD-1 Enzyme Inhibition Assay; format: functional; conditions: 30 µM; note: in the data most compounds retested in dose-response had high values
# Sequence of Chromo domain-containing protein 1 (Saccharomyces cerevisiae (strain ATCC 204508 / S288c) (Baker's yeast)) (P32657 whole entry, the tested form may be a part): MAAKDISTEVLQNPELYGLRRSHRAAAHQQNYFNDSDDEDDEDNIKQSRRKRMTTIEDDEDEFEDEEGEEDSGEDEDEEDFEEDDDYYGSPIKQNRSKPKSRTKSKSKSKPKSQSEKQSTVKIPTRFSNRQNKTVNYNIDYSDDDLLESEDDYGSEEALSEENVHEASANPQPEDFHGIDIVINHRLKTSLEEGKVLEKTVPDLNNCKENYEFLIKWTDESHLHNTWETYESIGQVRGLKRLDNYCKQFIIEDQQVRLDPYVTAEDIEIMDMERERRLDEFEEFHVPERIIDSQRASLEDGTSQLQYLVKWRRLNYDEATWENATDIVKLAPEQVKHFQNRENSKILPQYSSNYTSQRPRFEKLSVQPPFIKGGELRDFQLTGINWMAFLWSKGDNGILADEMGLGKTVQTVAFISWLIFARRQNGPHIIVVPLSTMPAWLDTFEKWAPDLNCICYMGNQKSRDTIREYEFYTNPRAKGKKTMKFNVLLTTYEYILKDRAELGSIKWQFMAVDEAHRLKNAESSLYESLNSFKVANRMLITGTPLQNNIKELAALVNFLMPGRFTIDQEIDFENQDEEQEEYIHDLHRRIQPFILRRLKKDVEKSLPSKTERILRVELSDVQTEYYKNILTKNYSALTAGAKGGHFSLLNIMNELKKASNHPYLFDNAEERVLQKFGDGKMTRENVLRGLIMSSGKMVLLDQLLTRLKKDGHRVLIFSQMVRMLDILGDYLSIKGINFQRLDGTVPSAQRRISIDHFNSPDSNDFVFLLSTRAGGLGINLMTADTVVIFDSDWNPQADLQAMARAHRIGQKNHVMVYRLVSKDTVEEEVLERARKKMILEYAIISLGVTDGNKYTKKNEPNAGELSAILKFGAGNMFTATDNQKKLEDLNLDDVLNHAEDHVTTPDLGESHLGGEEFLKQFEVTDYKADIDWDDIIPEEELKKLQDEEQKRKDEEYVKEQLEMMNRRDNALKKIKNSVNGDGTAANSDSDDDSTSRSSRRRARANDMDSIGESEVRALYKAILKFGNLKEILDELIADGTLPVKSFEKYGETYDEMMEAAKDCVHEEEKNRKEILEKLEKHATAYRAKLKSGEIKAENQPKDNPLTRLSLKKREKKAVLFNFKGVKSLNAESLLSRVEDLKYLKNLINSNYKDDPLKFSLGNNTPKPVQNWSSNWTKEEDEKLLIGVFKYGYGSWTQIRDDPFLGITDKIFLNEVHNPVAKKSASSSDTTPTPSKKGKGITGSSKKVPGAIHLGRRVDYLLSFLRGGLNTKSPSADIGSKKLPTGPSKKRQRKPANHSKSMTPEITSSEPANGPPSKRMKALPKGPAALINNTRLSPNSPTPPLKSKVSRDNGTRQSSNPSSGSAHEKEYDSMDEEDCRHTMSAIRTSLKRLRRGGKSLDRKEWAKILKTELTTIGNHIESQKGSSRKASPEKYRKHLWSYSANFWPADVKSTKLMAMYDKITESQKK
SMILES,Percent Effect [1] [%],Percent Effect [2] [%],Percent Effect [3] [%],Percent Effect [4] [%],Percent Effect (Trypanosoma cruzi) [%],Percent Effect [5] [%],Percent Effect [6] [%],Percent Effect (Homo sapiens) [%],Percent Effect [7] [%],Percent Effect [8] [%],Percent Effect [9] [%]
Cc1cccc(NC2CCN(C(=O)Nc3cc(F)cc(F)c3)CC2)n1,-9.91,7.59,-1.53,14.7,12.4,-4.18,4.34,27.7,-0.493,13.9,-7.84
CCc1ccc(C(=O)N2CCCC(n3cncn3)C2)o1 (stereo not given),-10.1,-4.17,-1.09,-2.11,-2.82,-2.21,7.37,4.2,3.16,-2.56,3.19
CCc1nc(C2CCCN2C(=O)CCc2cccs2)no1 (stereo not given),-3.51,-2.7,-4.68,4.58,-3.81,1.29,-4.49,3.17,-0.99,-8.54,-2.06
CCn1c(C(=O)N2CCN(C(=O)COC)CC2)cc2ccccc21,-10.4,13,-4.96,23.8,11.4,2.49,-0.169,10.3,7.77,21.9,-12.3
O=C(Cc1csc(-c2ccc(Cl)cc2)n1)NC(C(=O)O)c1ccccc1 (stereo not given),-2.32,-1.33,10.5,1.1,-3.73,-9.68,14.6,0.509,1.06,-2.56,-10
Cn1cc(C(=O)NC[C@@H]2OC[C@H]3CN(S(C)(=O)=O)CC[C@H]32)cn1,-0.605,-74,-4.74,17,7.74,-1.6,11,9.87,5.21,1.24,-6.34
O=C(O)c1ccc(F)c(S(=O)(=O)Nc2c(F)cccc2-n2cccn2)c1,-6.05,2.67,-4.66,12.6,2.04,3.12,8.02,2.56,4.92,8.64,-3.46
CC(NC(=O)NCCCn1ccnc1)c1ccc2c(c1)OCCCO2 (stereo not given),-3.41,2.7,-7.49,-2.67,-8.08,5.36,-0.539,12.7,1.98,1.22,2.18
COc1ncccc1CNc1cc(N2CCCC2CO)ncn1 (stereo not given),-1.73,2.6,-6.5,5.75,3.75,-8.54,13.3,20.9,3.88,12.2,-10.4
Cc1nc2c(c(C)c1CC(=O)NCc1cccc(C#N)c1)c(=O)[nH]n2C,-4.87,7.79,6.32,0.967,-4.21,1.9,1.05,31.2,2.86,11.8,-1.91
Cc1cc(C(=O)N2CCCC(c3noc(C)n3)C2)[nH]n1 (stereo not given),-10.3,15.2,-4.15,16.6,10.3,-3.04,-2.21,12.9,8.37,21.5,-9.72
CCn1cc(Br)c(C(=O)NCc2cnn(C)c2)n1,-1.67,13,-0.504,11.9,6.79,-6.9,13,1.3,8.6,21,18.8
O=C(NCCCn1ccnc1)N1CCCC1c1ccncc1 (stereo not given),-1.66,-2.67,-1.97,-2.62,-5.36,1.56,-1.57,-1.17,-0.546,1.24,5.86
CCN1CCC(NC(=O)CN2CCc3c(nc(C4CC4)n3C)C2)CC1,-2.61,-5.2,-9.14,13.3,0.374,6.76,-2.37,-16.3,1.94,0,-7.12
N#Cc1ccccc1N1CCCN(C(=O)CCc2nccs2)CC1,-2.01,12.7,-0.172,4.85,-4.25,5.7,3.36,17.5,3.45,11.4,-6.41
CN(C)C(=O)N1CCN(Cc2noc(Cc3ccccc3)n2)CC1,-2.44,0,-1.46,6.32,-0.661,-2.28,-0.409,-0.594,2.46,-3.8,-2.99
CNC(=O)C1CCN(C(=O)c2cccn2Cc2cccs2)CC1,-4.47,-2.6,1.37,-5.3,-5.99,2.85,6.25,40.1,6.8,9.76,-7.72
COCCN1C[C@@H]2CN(Cc3cccc(F)c3)CCC[C@]2(C(=O)O)C1,-4.38,0,0.729,-3.33,-4.24,1.94,8.53,3.04,-2.12,-1.28,-7.5
Cn1ccc(C(=O)N2CCN(c3cc(C#N)ccn3)CC2)cc1=O,-6.91,13.5,-11.9,26.1,4.06,-5.61,7.21,6.78,5.42,13.6,-17.3
O=C(NCCCNCC1CNc2ccnn2C1)c1ccccc1 (stereo not given),0.663,2.7,-9.29,-3.11,0.193,4.29,16.6,9.18,5.82,14.6,-3.29
